From PubChem
HSP90 inh = HSP90 refolding inhibition in rabbit reticulocyte lysate | luciferase refolding luminescence, 3 h | inhibition, % at 5.6 µM | 290,000 compounds, 0.91% hits;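 active = inhibition above the screen-wide mean plus 3 SD, computed separately per campaign, cut at about 16% in these data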;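 also: inhibitors lower the luminescence because luciferase stays unfolded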
SENP8 block-1 = inhibitors of human SENP8 protease; Q96LD8; recombinant SENP8, Nedd8 substrate fluorescence; inhibition, % at 20 µM; 360,000 compounds, 0.64% hits; in the data active = inhibition mostly above about 40%, no sharp cut-off; inactive = mostly below about 27%
Target sequence (Q96LD8 whole entry, looked up): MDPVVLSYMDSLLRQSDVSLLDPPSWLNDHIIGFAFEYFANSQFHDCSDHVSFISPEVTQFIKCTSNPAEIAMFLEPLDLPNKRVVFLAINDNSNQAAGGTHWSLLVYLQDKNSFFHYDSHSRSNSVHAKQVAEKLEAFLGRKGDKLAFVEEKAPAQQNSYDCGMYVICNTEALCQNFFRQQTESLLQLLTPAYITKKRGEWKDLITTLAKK
LGR2 antag = Drosophila LGR2 receptor signaling inhibition; HEK293 LGR2, CRE-luciferase, bursicon-stimulated, 4 h; inhibition, % at 9.99 µM; 380,000 compounds, 0.35% hits;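 active = drop in luminescence signal, shown as inhibition above about 50% in the replicate tests, limit read from the data, passing the limit was not always enough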;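 also: agonist challenge used bursicon conditioned medium at about half maximal strength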
SENP7 inh = inhibitors of human SENP7 protease. 330,000 compounds, 1.5% hits. inhibition, % at 5 µM. recombinant SENP7, Z-RLRGG-aminoluciferin luminescence, 40 min;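 active = inhibition above about 50% at the single test dose, limit read from the data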
Target sequence (Q9BQF6 706-1050 limits assumed): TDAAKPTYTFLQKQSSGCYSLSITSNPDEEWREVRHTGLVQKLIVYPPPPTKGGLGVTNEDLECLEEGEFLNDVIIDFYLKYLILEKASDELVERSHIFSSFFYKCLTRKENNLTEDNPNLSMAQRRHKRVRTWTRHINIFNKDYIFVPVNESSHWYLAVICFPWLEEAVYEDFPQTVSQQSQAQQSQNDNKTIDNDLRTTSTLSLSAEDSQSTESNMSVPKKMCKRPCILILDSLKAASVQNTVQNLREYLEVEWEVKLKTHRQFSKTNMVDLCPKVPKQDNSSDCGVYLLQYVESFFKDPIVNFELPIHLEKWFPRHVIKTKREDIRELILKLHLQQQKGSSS
SENP8 block-2 = inhibitors of human SENP8 protease; Q96LD8; purified SENP8, Z-RLRGG-aminoluciferin cleavage, luminescence; inhibition, % at 10 µM; 330,000 compounds, 1.2% hits; in the data active = inhibition above about 50%
SENP6 block = inhibitors of human SENP6 protease; Recombinant SENP6 catalytic domain, aminoluciferin luminescence; inhibition, % at 10 µM; 330,000 compounds, 1.8% hits;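 active = inhibition above about 50% at the single tested dose, limit read from the data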
HSP90 inh confirm = confirmation of HSP90 inhibitors | shares compounds with HSP90 inh | rabbit reticulocyte lysate, luciferase refolding luminescence, 3 h | inhibition, % at 5.9 µM | 2,300 compounds, 64% hits | AID 1846; in the data active = inhibition above about 18%
luciferase ctr = blocks native firefly luciferase in HSP90 counter-screen | inhibition, % at 5.9 µM | purified native firefly luciferase, luminescence | shares compounds with HSP90 inh | 2,300 compounds, 48% hits;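 active = inhibition above the mean inhibition of all tested sample wells plus 3 SD, cut at about 10% in these data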
SENP8 confirm = confirmation of human SENP8 protease inhibitors; shares compounds with SENP7 inh; Recombinant SENP8, Z-RLRGG-aminoluciferin luminescence, 60 min; inhibition, % at 12.5 µM; 6,200 compounds, 40% hits; AID 488912;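 active = mean inhibition across replicates above about 50%, limit read from the data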
SENP6 conf = confirmation of human SENP6 protease inhibitors; 6,200 compounds, 58% hits; AID 488915; inhibition, % at 12.5 µM; shares compounds with SENP7 inh; recombinant SENP6, Z-RLRGG-aminoluciferin luminescence
SENP7 confirm = confirmation of human SENP7 protease inhibitors | shares compounds with SENP7 inh | recombinant SENP7, Z-RLRGG-aminoluciferin luminescence, 40 min | inhibition, % at 12.5 µM | 6,200 compounds, 69% hits | AID 488917
Casp3 SENP sel = selectivity test for SENP inhibitors: human caspase-3 inhibition | inhibition, % at 12.5 µM | shares compounds with SENP7 inh | purified caspase-3, Z-DEVD-aminoluciferin luminescence, 60 min | 6,200 compounds, 60% hits;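 active = mean inhibition above about 50%, limit read from the data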
SENP luc ctr = counter-screen for SENP inhibitors: luminescence interference. shares compounds with SENP7 inh. Pre-incubated SENP8/Z-RLRGG-aminoluciferin, luciferase luminescence interference. inhibition, % at 12.5 µM. 6,200 compounds, 39% hits;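 active = mean inhibition above about 50% when retested at one dose, limit read from the data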
Each line names hits and unclear results; the compound was inactive in the other large screens (follow-up assays come after a bar, where shown). Shown are actives, neighbours in structure and some others; about 2.3% of the full set was active somewhere.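 The calls were made as follows, unless noted: active = mean inhibition above about 50% in the one-dose retest (limit read from the data); inactive = the rest.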

Cc1nc(NC(=O)c2ccccc2)sc1-c1csc(NCc2ccccc2)n1	HSP90 inh 59.8, SENP7 inh 75.2, SENP8 block-2 63.5, SENP6 block 80.0 (no result: LGR2 antag) | HSP90 inh confirm 23.6 | luciferase ctr inactive | SENP8 confirm inactive | SENP6 conf inactive | SENP7 confirm inactive | Casp3 SENP sel inactive | SENP luc ctr inactive
CC(C)(C)c1ccc(-c2nc3cc(N)ccc3o2)cc1	HSP90 inh 31, SENP7 inh 78, SENP8 block-2 74, SENP6 block 83 (no result: LGR2 antag) | HSP90 inh confirm 42 | luciferase ctr 45 | SENP8 confirm inactive | SENP6 conf 84 | SENP7 confirm 95 | Casp3 SENP sel inactive | SENP luc ctr 77
O=c1[nH]c(=O)n(Cc2ccc(Oc3ccccc3)cc2)cc1Br	none
O=C(c1cc(-c2ccc(Cl)cc2)on1)N1CCCCCC1	none
COc1ccccc1Nc1nc(C)cs1	none (no result: LGR2 antag)
Cc1cc(Nc2ccc(F)cc2)c2ccccc2n1	none (no result: HSP90 inh, SENP7 inh, SENP8 block-2, SENP6 block)
O=C(O/N=C1\CCS(=O)(=O)c2sccc21)c1ccc(F)cc1	none
CN(C)CC(=O)N[C@H]1CC[C@@H](CC(=O)NCc2ccc(Cl)cc2)O[C@H]1CO	none (no result: HSP90 inh, SENP8 block-1, SENP7 inh, SENP8 block-2, SENP6 block)
C/C(=N\Nc1nncc2ccccc12)c1cccc(OC(F)F)c1	HSP90 inh 25, SENP7 inh 100, SENP8 block-2 89, SENP6 block 97 | HSP90 inh confirm 40 | luciferase ctr 23 | SENP8 confirm 68 | SENP6 conf 75 | SENP7 confirm 82 | Casp3 SENP sel 75 | SENP luc ctr inactive
O=C1C(Nc2ccccc2)=C(NS(=O)(=O)c2ccccc2)C(=O)c2ccccc21	none
CO[C@H]1CN(C)C(=O)c2ccc(NC(=O)C3CC3)cc2OC[C@@H](C)N(Cc2cncnc2)C[C@@H]1C	none (no result: HSP90 inh, SENP8 block-1, SENP7 inh, SENP8 block-2, SENP6 block)
COC(=O)c1ccc(NC(=S)Nc2ccccn2)cc1	none (no result: LGR2 antag)
COc1cccc2oc3cc(C#CC4(O)CCCCC4)ccc3c(=O)c12	HSP90 inh 26, SENP7 inh 84, SENP8 block-2 84, SENP6 block 81 | HSP90 inh confirm 30 | luciferase ctr 19 | SENP8 confirm 89 | SENP6 conf 89 | SENP7 confirm 97 | Casp3 SENP sel 72 | SENP luc ctr 55
CCc1c(C(=O)OCc2ccccc2)[nH]c(C)c1C	none
Cn1nc(C(F)(F)F)c2cc(C(=O)Nc3ccc(F)cc3)sc21	none
Cc1csc(NC(=O)c2ccc(N3CCCC3=O)cc2)n1	HSP90 inh 42, LGR2 antag 90, SENP7 inh 79, SENP8 block-2 63, SENP6 block 77 | HSP90 inh confirm 77 | luciferase ctr 68 | SENP8 confirm inactive | SENP6 conf inactive | SENP7 confirm 63 | Casp3 SENP sel 85 | SENP luc ctr inactive
CN(C)c1ccc(/C=N/Nc2cccc(C(=O)O)c2)cc1	HSP90 inh 76, LGR2 antag 87, SENP8 block-2 96, SENP6 block 99 | HSP90 inh confirm 97 | luciferase ctr 94 | SENP8 confirm 98 | SENP6 conf 102 | SENP7 confirm 104 | Casp3 SENP sel 100 | SENP luc ctr 100
CN(C)c1ccc(N=Nc2nc3ccccc3n2C)cc1	HSP90 inh 21, SENP8 block-1 50, LGR2 antag 103, SENP7 inh 100, SENP8 block-2 97, SENP6 block 100 | HSP90 inh confirm 19 | luciferase ctr 93 | SENP8 confirm 95 | SENP6 conf 101 | SENP7 confirm 103 | Casp3 SENP sel 89 | SENP luc ctr inactive
Cc1ccc(-c2cc3onc(-c4ccccc4)c3c(=O)n2C)cc1	LGR2 antag 85.2, SENP7 inh 96.1, SENP8 block-2 91.7, SENP6 block 92.8 (no result: HSP90 inh) | SENP8 confirm inactive | SENP6 conf inactive | SENP7 confirm inactive | Casp3 SENP sel inactive | SENP luc ctr inactive
Cc1csc(NC(=O)c2cc3c(s2)CCCCC3)n1	HSP90 inh 61, SENP7 inh 98, SENP8 block-2 94, SENP6 block 92 (no result: LGR2 antag) | HSP90 inh confirm 79 | luciferase ctr 77 | SENP8 confirm 96 | SENP6 conf 97 | SENP7 confirm 101 | Casp3 SENP sel 92 | SENP luc ctr 89
Cc1oc(-c2ccc3c(c2)OCCO3)cc1C(=O)O	HSP90 inh 95.9, LGR2 antag inconclusive, SENP7 inh 97.8, SENP8 block-2 96.8, SENP6 block 99.0 | HSP90 inh confirm 100.8 | luciferase ctr 91.5 | SENP8 confirm 97.9 | SENP6 conf 100.8 | SENP7 confirm 103.9 | Casp3 SENP sel 99.0 | SENP luc ctr 98.8
COCCNC(=O)C[C@H]1C[C@H]2c3cc(NC(=O)C4CCC4)ccc3O[C@H]2[C@@H](CO)O1	none (no result: HSP90 inh, SENP8 block-1, SENP7 inh, SENP8 block-2, SENP6 block)
C#Cc1ccc2c(c1)COc1c3ccccc3nn1-2	SENP7 inh 72, SENP8 block-2 93, SENP6 block 96 (no result: HSP90 inh) | SENP8 confirm 76 | SENP6 conf 96 | SENP7 confirm 101 | Casp3 SENP sel 92 | SENP luc ctr 52
CCOc1ccc(-c2ccc(SCC)nn2)cc1	HSP90 inh 18, LGR2 antag 59, SENP7 inh 90, SENP8 block-2 80, SENP6 block 65 | HSP90 inh confirm 56 | luciferase ctr 39 | SENP8 confirm 59 | SENP6 conf 68 | SENP7 confirm 85 | Casp3 SENP sel 74 | SENP luc ctr inactive
C[C@H](CO)N1C[C@H](C)[C@H](CN(C)Cc2ccc(C(=O)O)cc2)Oc2ccc(NS(=O)(=O)c3ccccc3)cc2CC1=O	none (no result: HSP90 inh, SENP8 block-1, SENP7 inh, SENP8 block-2, SENP6 block)
